Most compounds without a hit are left out; they make up all but 2.3% or so of the library.
A549 viability = A549 cytotoxicity, counter-screen for Nrf2 inhibitors | A549 ARE-Fluc cells, CellTiter-Fluor viability, 18-24 h | Potency, µM (titrated, usually from 46 µM), for the others: at the top dose activity change, negative = cytotoxicity, actives largely listed as inhibitors | actives 0.16% (n = 390,000); also: potency is read from the fitted curve at half-maximal effect; % is scaled to controls: 0 for no effect and ±100 for the full control effect
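Cytotoxicity counterscreen: CellTiter-Fluor fluorescence was measured in A549 ARE_Fluc cells after 18-24 h of compound exposure in a concentration series. The subsequent BugLite luminescent read reports ARE-luciferase activity.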
Giardia kill = kills Giardia lamblia. Giardia lamblia trophozoite viability. activity change, % at 7.66 µM, hits read low. actives 0.15% (n = 340,000); in the data active = activity change below about -80%; inconclusive = between about -30% and that limit;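 also: parasites exposed to compound for two days anaerobically before the ATP read; % is scaled to controls: 0 for no effect and ±100 for the full control effect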
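Giardia lamblia trophozoites (100 cells/well) were incubated with compounds for 48 h at 37 deg C under anaerobic conditions. Viability was read as ATP content by one-step luminescence after 15-30 min at room temperature.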
Nrf2 inh = inhibitors of Nrf2 signaling; A549 ARE-Fluc reporter, luciferase luminescence, 18-24 h; Potency, µM (highest dose often 46 µM), for the others: at the highest dose activity change, negative = inhibition, hits mostly inhibitors; actives 2.1% (n = 360,000); also: potency is read from the fitted curve at half-maximal effect; % is scaled to controls: 0 for no effect and ±100 for the full control effect; nearly all actives have a fitted effect of over 60% in size
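A549 ARE_Fluc cells, 5000/well, 5% FBS OPTI-MEM; compounds in dose-response, 18-24 h at 37 °C/5% CO2; CellTiter-Fluor viability read (Ex 405/Em 525), then BugLite luciferase luminescence = Nrf2 activity.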
IDH1 R132H inh = inhibitors of human mutant IDH1 R132H; Potency, µM (series often up to 76.6 µM), inactives show at the highest dose activity change, negative = inhibition, usual class: inhibitors; IDH1-R132H enzyme, NADPH consumption, diaphorase/resazurin fluorescence; O75874; actives 0.093% (n = 390,000); also: potency is read from the fitted curve at half-maximal effect; % is scaled to controls: 0 for no effect and ±100 for the full control effect; nearly all actives have a fitted effect of over 65% in size
Target sequence (O75874 whole entry R132H, stated change not applied): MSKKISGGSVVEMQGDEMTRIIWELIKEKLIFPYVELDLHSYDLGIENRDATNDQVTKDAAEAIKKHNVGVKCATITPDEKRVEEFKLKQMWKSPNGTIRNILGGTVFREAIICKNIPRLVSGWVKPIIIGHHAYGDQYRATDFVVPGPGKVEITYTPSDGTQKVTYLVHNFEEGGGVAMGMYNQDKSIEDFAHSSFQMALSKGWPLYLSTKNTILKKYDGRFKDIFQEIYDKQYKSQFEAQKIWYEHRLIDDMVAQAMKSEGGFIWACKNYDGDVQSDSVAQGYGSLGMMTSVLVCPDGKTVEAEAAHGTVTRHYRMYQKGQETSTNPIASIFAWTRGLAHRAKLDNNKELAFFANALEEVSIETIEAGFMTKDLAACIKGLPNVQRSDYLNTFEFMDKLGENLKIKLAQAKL
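IDH1-R132H (0.5 ug/mL dispensed) in pH 7.5 Tris buffer was preincubated 30 min with compound, then given a substrate mix of 0.016 mM NADPH and 2 mM alpha-KG for 80 min at room temperature; remaining NADPH was read by diaphorase/resazurin fluorescence.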
Nrf2 ARE act = activators of Nrf2 (ARE) signaling; AREc32 ARE-luciferase reporter (MCF7-derived line), luminescence, 24 h; Potency, µM (titrated, usually from 46.1 µM), for the others: at the highest dose activation, actives largely listed as activators; actives 0.31% (n = 410,000); also: potency is read from the fitted curve at half-maximal effect; % of control where 0% means no effect; nearly all actives have a fitted effect of over 65% in size
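Nrf2 activation is followed as ARE-luciferase induction in the AREc32 line after one day of compound treatment; luminescence is read with Steady-Glo.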
Anesthetic bind = candidate novel general anesthetic via apoferritin binding; P02791; apoferritin/1-aminoanthracene competitive binding, fluorescence; Potency, µM (top dose mostly 77.5 µM), for the others: top-dose activity change, negative = displacement, actives largely listed as inhibitors; actives 0.074% (n = 350,000); AID 485281; also: potency is read from the fitted curve at half-maximal effect; % is scaled to controls: 0 for no effect and ±100 for the full control effect; nearly all actives have a fitted effect of over 20% in size
Target sequence (P02791 2-175 limits assumed): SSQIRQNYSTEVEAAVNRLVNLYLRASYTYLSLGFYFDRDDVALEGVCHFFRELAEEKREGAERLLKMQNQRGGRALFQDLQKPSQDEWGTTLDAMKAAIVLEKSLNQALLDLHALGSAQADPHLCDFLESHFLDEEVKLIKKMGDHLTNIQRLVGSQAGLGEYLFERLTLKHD
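10 uM apoferritin + 50% sat. 1-AMA, PBS; cpd 10 min RT; Ex380/Em535 endpoint; normalized to free probe vs complex; 4-param Hill fit; propofol titration as pos. ctrl.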
Starred values were filed as active, the others as inactive; ? = inconclusive; / = no result given; [ ] = remark or other dose. Unless noted, calls follow the shape of the dose curve; as a rule, active = well fitted curve in the direction sought with a large enough effect; inconclusive = small, poorly fitted or top-dose-only effect, or another doubt; inactive = no such curve, though single readings can be large; an effect the other way counts as inactive or inconclusive.

SMILES	A549 viability	Giardia kill	Nrf2 inh	IDH1 R132H inh	Nrf2 ARE act	Anesthetic bind
Cc1sc2c(c1C)c(=O)n(-c1ccc(Cl)cc1)c(=O)n2Cc1cc(=O)n2cc(Br)ccc2n1	6%	/	-8%[9.27 µM]	12%	-1%	-6%
CCc1ccc(N2CCn3c2nc2c3c(=O)n(Cc3c(F)cccc3Cl)c(=O)n2C)cc1	-8%	/	23µM*	-12%	-1%	63%
O=c1cc(C(F)(F)F)[nH]c2ccc(C(F)(F)F)cc12	?	?	21µM*	11%	8%	8%
O=C(NCCc1nc2ccccc2[nH]1)c1cccc(Br)c1	3%	-18	26µM*	11%	0%	-8%
COc1cc(-c2noc(-c3ccc(NCCc4ccccc4)c([N+](=O)[O-])c3)n2)cc(OC)c1OC	-8%	/	?	14%	-1%	-2%
O=[N+]([O-])c1cc(S(=O)(=O)N2CCCCCC2)ccc1F	1%	-11	-16%	46µM*	3%[9.22 µM]	-18%
O=c1oc2ccccc2cc1-c1nc(-c2cccs2)no1	7%	/	/	-7%	13µM*	2%
Cc1cc(Br)c(S(=O)(=O)NCc2ccncc2)cc1C	-19%	8	3.7µM*	1%	0%	-8%
Cc1ccc(S(=O)(=O)c2cc3ccccc3oc2=O)cc1	-1%	10	-14%	-3%	5.6µM*	-2%
Cc1cccc(NC(=O)Cn2c(=O)n(Cc3ccc4c(c3)OCO4)c(=O)c3oc4ccccc4c32)c1C	-5%	/	-2%	-9%	-1%	-8%
COc1ccccc1Nc1nc(-c2c(C)nc3ncccn23)cs1	?	17	12µM*	-11%	8%	-23%
Cc1[nH]n(-c2ccccc2)c(=O)c1/C=N/NC(=O)c1cccc([N+](=O)[O-])c1	-8%	3	-17%	4%	0%	-6%
COc1ccc(NC(=O)CSc2ccc3c4c(cccc24)C(=O)c2ccccc2-3)cc1	?	-5	10µM*	-3%	4%	-5%
CCOc1ccc(OCC)c(NC(=O)CSc2nc3c(c(=O)n(C)c(=O)n3C)n2C(C)C)c1	-9%	-4	16µM*	2%	4%	4%
Cc1cccc(C)c1OCc1cc(C(=O)N2CCC(c3ccccc3)CC2)no1	13%	16	30%	9%	1%	44%
O=C(Cn1cc(S(=O)(=O)Cc2cccc(Cl)c2)c2ccccc21)Nc1ccccc1C(F)(F)F	-10%	/	-18%	-15%	-1%	2%
Cc1ccc(NC(=O)C(C)c2ccc(-c3ccccc3)c(F)c2)cc1 (stereo unspecified)	?	11	15µM*	0%	0%	-17%
CC(C)C1C(=O)Nc2ccc(S(=O)(=O)NCc3ccc(Cl)cc3)cc21 (stereo unspecified)	2%	/	21µM*	-6%	-1%	8%
COc1ccc([N+](=O)[O-])cc1NC(=O)C(C)NNC(=O)c1cccc([N+](=O)[O-])c1 (stereo unspecified)	-4%	-14	16µM*	-2%	6%	/
Cc1ccc(NS(=O)(=O)c2ccc(-c3cc(C)no3)cc2)c(Br)c1	0%	/	23µM*	-3%	0%	?
CCCCn1c(NC(=O)CC)c(C#N)c2nc3ccccc3nc21	0%	10	-7%	0%	-1%	40%
CCOC(=O)N/N=C1/C[C@@H](O)[C@@H](O)[C@@H]2[C@@H]3C(=O)N(c4cccc(Oc5ccccc5)c4)C(=O)[C@H]3CC[C@H]12	/	/	/	/	/	3%[15.3 µM]
Nc1ncnc2oc(-c3ccoc3)c(-c3ccco3)c12	-1%	11	?	/	/	/
CC(C)COc1ccc(C/C(N)=N/n2cnnc2)cc1	-26%	2	16µM*	-8%	2%	-9%
O=[S+]([O-])(c1ccc2c(c1)OCCO2)N1CCN([S+](=O)([O-])c2c(F)cc(Br)cc2F)CC1	10%	/	-7%	/	/	/
SMILES	A549 viability	Giardia kill	Nrf2 inh	IDH1 R132H inh	Nrf2 ARE act	Anesthetic bind
COc1ccc(-c2ccc3ncnc(NCc4ccc(C)o4)c3c2)cc1OC	-15%	/	-23%	/	/	/
CC(C(=O)N(C)C1CCS(=O)(=O)C1)N1C(=O)/C(=C/c2ccc(F)cc2)SC1=S (stereo unspecified)	-13%	29	?	5%	12%	?
Cc1cc2nc(NC(=O)C3(C)CCCN(C(C)C)C3)[nH]c2cc1C (stereo unspecified)	/	/	/	/	0%[9.22 µM]	/
Cc1ccc(NC(=O)CCS(=O)(=O)c2cc3c(cc2Cl)NC(=O)CO3)cc1	-3%	-5	-13%	2%	0%	-8%
COC(=O)[C@@H]1CC[C@H](C)[C@@H](c2ccc(C)cc2)N1C(=O)c1ccc(/C=N\O[C@@H](C)c2cc(-c3c(C)cc(C)cc3C)no2)cc1	/	/	/	/	/	-13%[15.3 µM]
CS(=O)(=O)c1ncc(Cl)c(C(=O)N2CCN(c3cccc(Cl)c3)CC2)n1	18µM*	?	7.3µM*	3%	-6%	?
O=C(COC(=O)/C=C/c1ccco1)Nc1ccc(F)cc1Cl	1%	-15	22%	-4%	3.2µM*	-19%
COc1ccccc1-c1noc2c1C(=O)N(Cc1cn(Cc3ccccc3)nn1)CC2	/	/	/	/	1%	/
CCOC(=O)[C@]12CCCC=C1N(Cc1cccc3ccccc13)C(=O)[C@H](CC(=O)NCCCN1CCCC1=O)C2	/	/	/	/	-1%	/
Cc1ccc2c(CN3CCN(S(=O)(=O)c4ccc5c(c4)OCCO5)CC3)cc(=O)oc2c1C	-19%	16	16µM*	1%	1%	-10%
Cc1noc(C)c1-c1ccc(C(=O)NCCc2ccccc2)c2occc12	/	/	/	/	20%	/
Cc1ccc(-n2nc3c(N4CCC(C(=O)NCc5ccccc5C)CC4)nnc(C)c3c2C)cc1	?	10	?	0%	10%	?
COc1ccc(CCNS(=O)(=O)c2ccc(N3CCCC3=O)cc2)cc1	-11%	-12	26µM*	9%	1%	/
O=C(NCCCN1CCOCC1)c1c(-c2ccccc2)oc2c1C(OCCCCCO)CCC2 (stereo unspecified)	/	/	/	/	0%	/
CCc1ccc(NC(=O)N(CCN2CCOCC2)Cc2ccc3c(c2)CCCN3CC)cc1	16µM*	1	?	12%	3%	-8%
Cc1c(C(=O)O)sc2nc(-c3cccs3)cc(C(F)(F)F)c12	-2%	5	?	4%	19%	2%

Screens (PubChem BioAssay)
